Data from the supplement of paper PMC7726561.
In all, about 1,400 sequences were measured (“thermal melting temperature (Tm) of peptide-HLA complex”: median about 60, lowest 2% from about 45 on). Shown is part of a subset that was picked to be rich in the lowest values.

target: HLA-B*07:02; test: thermal melting temperature (Tm) of peptide-HLA complex; higher = more thermostable pHLA complex; conditions: C1R-B*07:02
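Further: lysates heated 10 min at 37–73 °C, complexes pulled down with pan-HLA I antibody, peptide signal by DIA-MS relative to 37 °C, Tm where half the complex is unfolded.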

Sequence | thermal melting temperature [°C]
SPTLPAARSSL | 56.9
FDPALLEF | 42.6
LPRKPSVPW | 59.5
IPRPDGIEW | 58.4
TPNDRFILL | 60.4
LPQPVPLSV | 62.6
RPSLLPLH | 61.5
NPKNPGLWL | 61
AALPFVRQAGL | 42.3
RPAAGFVAGL | 57
AANPNRFITL | 61.1
HPRKGFPGSL | 45
QPIDNVSRNLL | 59.3
LPSWGRAEL | 62.8
QPIPFPKEAL | 60.7
TPRSPPLGL | 62.3
GPDEAKIKALL | 60
HPAGPRTVF | 59.1
MPFPNIRSAEL | 58.2

Sequence | thermal melting temperature [°C]
VPNQKRLTLL | 62.4
YPTISLHAL | 59.8
SPRPALPALLV | 59.4
LPRPWSVPPL | 60
KPWLRALQL | 59.7
IPFSNPRVL | 61.4
APRTVALTAL | 62.9
RPHAFQVIL | 60.2
GPMNLRAAF | 62.1
APRPDRLVNRL | 57.3
APKPGGLSL | 61.7
LPQLPLAAL | 59
KPYPIAEVEQL | 42.7
LPHAVSSLL | 62.4
KPQTKLLIL | 60.8
RPAQVSQPF | 60.2
SPDLVRVQL | 60.7
APRQVLDLEDL | 60.9
YPPNPWREI | 59.3

Sequence | thermal melting temperature [°C]
APGPPGRSML | 60
LPSGDRVAVSV | 61
KPYQGNPTF | 57.5
IVDSARSIL | 57.8
KMLTFLML | 61.7
LPSKEHVDVI | 44.8
TPRVPDNSL | 60.7
RPGWLTVSL | 59.2
QPRNLLLAL | 61.2
QPHLVNIQF | 41.6
LPWASTHSL | 58.1
APFEPLASGIL | 60.7
MPSASRVILL | 62.7
HPAAFPLPV | 57.7
KVRGISEVL | 60.5
VPKPPSIEEF | 62.3
TPINKPPVL | 56
RPAVIGDVL | 59.3
